Laboratory results as given in PubChem BioAssay.
Several values for one entry are separate records, joined by “and”; a condition that tells them apart may be missing. Equal values may be shown once. Results filed as inconclusive are left out. Activity calls are given as the source filed them.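 How the source made its calls, unless noted: active means normalized viability below 100% at a tested concentration; inactive means the rest.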

Columns and labels:
[1] = viability loss in pontine glioma line – cell-based, SU-DIPG-XVII, MIPE5.0, CellTiter-Glo, qHTS, dose response (AID 1347060; cut-off not given, nearly all actives have AC50 up to about 26 µM;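 on AC50: cells exposed to compound for 48 hours before viability readout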); details: CellTiter-Glo ATP luminescence
[2] = viability loss in pontine glioma line – cell-based, SU-DIPG-XIII, MIPE4.0, CellTiter-Glo, qHTS, dose response (AID 1347061; cut-off not given, nearly all actives have AC50 up to about 37 µM;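 further: cells exposed to compound for 48 hours before readout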); details: CellTiter-Glo ATP luminescence
[3] = viability loss in pontine glioma line – cell-based, JHH-DIPG-1, MIPE4.0, CellTiter-Glo, qHTS, dose response (AID 1347062; cut-off not given, nearly all actives have AC50 up to about 27 µM;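 on AC50: cells exposed to compound for two days before readout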); details: JHH-DIPG-1 viability, CellTiter-Glo ATP luminescence
[4] = viability loss in pontine glioma line – cell-based, SU-DIPG-IV, MIPE4.0, CellTiter-Glo, qHTS, dose response (AID 1347063; cut-off not given, nearly all actives have AC50 up to about 30 µM;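 further: compound exposure lasted 48 hours before the viability readout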); details: CellTiter-Glo ATP luminescence
[5] = viability loss in pontine glioma line – cell-based, SU-DIPG-XIII, MIPE5.0, CellTiter-Glo, qHTS, dose response (AID 1347064; cut-off not given, nearly all actives have AC50 up to about 23 µM;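 on AC50: cells exposed to compound for 48 hours before the viability read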); details: CellTiter-Glo ATP luminescence
[6] = viability loss in pontine glioma line – cell-based, SU-DIPG-XXV, MIPE5.0, CellTiter-Glo, qHTS, dose response (AID 1347065; cut-off not given, nearly all actives have AC50 up to about 26 µM;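 further: cells exposed to compound for 48 hours before ATP readout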); details: CellTiter-Glo ATP luminescence
[7] = growth inhibition of DIPG cells – cell-based, MIPE4.0 library, CellTiter-Glo luminescence, qHTS (AID 1347066; cut-off not given, nearly all actives have AC50 up to about 30 µM;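 further: cells exposed to compound for 48 hours before readout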); details: SU-DIPG-VI viability, CellTiter-Glo ATP luminescence
[8] = JHH-DIPG-1 glioma cell viability, MIPE5.0 library, CellTiter-Glo luminescence, qHTS (AID 1347067; cut-off not given, nearly all actives have AC50 up to about 26 µM;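 further: cells exposed to compound for 48 hours before readout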); details: JHH-DIPG-1 glioma viability, CellTiter-Glo ATP luminescence
[9] = growth inhibition of DIPG cells – cell-based, MIPE5.0 library, qHTS (AID 1347068; cut-off not given, nearly all actives have IC50 up to about 30 µM;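 on IC50: cells exposed to compound for 48 hours before viability readout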); details: SU-DIPG-XXV viability
[10] = drug combination growth inhibition, ovarian cancer – cell-based, oncology-focused library, rucaparib conditional, profiling panel (AID 1508598); details: patient-derived ovarian cancer cells, CellTiter-Glo viability, 144 h, stronger effect = lower value
[11] = viability loss with induced miR-34 in A549 – imaging, A549 dox-inducible miR-34, nuclei and caspase counts, primary screen (AID 1347080;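 active means compounds whose cell count with miR-34 switched on is under 0.7 times the count with it off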); details: A549 miR-34 inducible, Hoechst nuclei count, 48 h
[12] = MELAS cybrid and Rieske KO viability enhancers – cell-based, MELAS cybrids, Rieske KO mouse fibroblasts, CellTiter-Glo, primary screen (AID 1508586;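 active means mean z-score across replicates of 1.96 or higher in either the MELAS or the Rieske mutant cell line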;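 further: z relative to plate mean and SD of compound and empty wells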); details: low glucose
[13] = stronger effect = lower value, cell number ratio, induced over uninduced
[14] = measured here: relative caspase fold change +Dox/-Dox
[15] = measured here: total cells with miR-34 induction, stronger effect = lower value
[16] = measured here: total cells without miR-34 induction
[17] = MELAS cybrid survival, CellTiter-Glo 48 h, stronger effect = higher value
[18] = Rieske KO mouse fibroblast survival, CellTiter-Glo 72 h

C=CC(=O)N1CCC[C@@H](n2nc(-c3ccc(Oc4ccccc4)cc3)c3c(N)ncnc32)C1
active: AC50 [1] 5.9 µM | AC50 [2] 18.7 µM | AC50 [3] 23.5 µM | AC50 [4] 5.26 µM | AC50 [5] 20.9 µM | AC50 [6] 9.34 µM | AC50 [7] 16.6 µM | AC50 [8] 16.6 µM | viability ([10]; at 0.000305 µM, OCI-C5x cells, with rucaparib 10 µM, 100% = cells with rucaparib alone) 99.2% | viability ([10]; at 0.000305 µM, OCI-P5x cells, with rucaparib 20 µM, 100% = cells with rucaparib alone) 88.6% | viability ([10]; at 0.000305 µM, OCI-P5x cells, without rucaparib) 94.3% | viability ([10]; at 0.00122 µM, OCI-P5x cells, with rucaparib 20 µM, 100% = cells with rucaparib alone) 77.7% | viability ([10]; at 0.00122 µM, OCI-P5x cells, without rucaparib) 48.3% | viability ([10]; at 0.00488 µM, OCI-P5x cells, with rucaparib 20 µM, 100% = cells with rucaparib alone) 95.6% | viability ([10]; at 0.0195 µM, OCI-P5x cells, with rucaparib 20 µM, 100% = cells with rucaparib alone) 93.8% | viability ([10]; at 0.0781 µM, OCI-P5x cells, with rucaparib 20 µM, 100% = cells with rucaparib alone) 86.9% | viability ([10]; at 0.313 µM, OCI-P5x cells, with rucaparib 20 µM, 100% = cells with rucaparib alone) 86.1% | viability ([10]; at 0.313 µM, OCI-P5x cells, without rucaparib) 91.8% | viability ([10]; at 1.25 µM, OCI-P5x cells, with rucaparib 20 µM, 100% = cells with rucaparib alone) 92.3% | viability ([10]; at 1.25 µM, OCI-P5x cells, without rucaparib) 93.7% | viability ([10]; at 5 µM, OCI-P5x cells, with rucaparib 20 µM, 100% = cells with rucaparib alone) 57.3% | viability ([10]; at 5 µM, OCI-P5x cells, without rucaparib) 88.7%
inactive: outcome [9] | viability ([10]; at 0.000305 µM, OCI-C5x cells, without rucaparib) 119% | viability ([10]; at 0.00122 µM, OCI-C5x cells, with rucaparib 10 µM, 100% = cells with rucaparib alone) 108% | viability ([10]; at 0.00122 µM, OCI-C5x cells, without rucaparib) 118% | viability ([10]; at 0.00488 µM, OCI-C5x cells, with rucaparib 10 µM, 100% = cells with rucaparib alone) 106% | viability ([10]; at 0.00488 µM, OCI-C5x cells, without rucaparib) 108% | viability ([10]; at 0.00488 µM, OCI-P5x cells, without rucaparib) 103% | viability ([10]; at 0.0195 µM, OCI-C5x cells, with rucaparib 10 µM, 100% = cells with rucaparib alone) 112% | viability ([10]; at 0.0195 µM, OCI-C5x cells, without rucaparib) 112% | viability ([10]; at 0.0195 µM, OCI-P5x cells, without rucaparib) 103% | viability ([10]; at 0.0781 µM, OCI-C5x cells, with rucaparib 10 µM, 100% = cells with rucaparib alone) 114% | viability ([10]; at 0.0781 µM, OCI-C5x cells, without rucaparib) 111% | viability ([10]; at 0.0781 µM, OCI-P5x cells, without rucaparib) 100% | viability ([10]; at 0.313 µM, OCI-C5x cells, with rucaparib 10 µM, 100% = cells with rucaparib alone) 112% | viability ([10]; at 0.313 µM, OCI-C5x cells, without rucaparib) 120% | viability ([10]; at 1.25 µM, OCI-C5x cells, with rucaparib 10 µM, 100% = cells with rucaparib alone) 108% | viability ([10]; at 1.25 µM, OCI-C5x cells, without rucaparib) 125% | viability ([10]; at 5 µM, OCI-C5x cells, with rucaparib 10 µM, 100% = cells with rucaparib alone) 113% | viability ([10]; at 5 µM, OCI-C5x cells, without rucaparib) 121%

CCS(=O)(=O)c1cccc(-c2cc(C(=O)NC3CCN(C)CC3)c(C)c3[nH]c4ncc(C)cc4c23)c1
0.946: fold change [11, 14]
-0.249: z-score [12, 18]
inactive: fold change [11, 13] 1.06
1160: cell count [11, 15]
1090: cell count [11, 16]
active: AC50 [1] 0.59 µM | AC50 [2] 2.96 µM | AC50 [3] 2.64 µM | AC50 [4] 5.26 µM | AC50 [5] 1.48 µM | AC50 [6] 0.59 µM | AC50 [7] 8.33 µM | AC50 [8] 1.48 µM | IC50 [9] 1.48 µM | z-score [12, 17] 2.57

Cc1ccc(O)c(C(CCN(C(C)C)C(C)C)c2ccccc2)c1 (stereo unspecified)
inactive: outcome [1] | outcome [2] | outcome [3] | outcome [4] | outcome [5] | outcome [6] | outcome [7] | outcome [8] | outcome [9] | fold change [11, 13] 0.945 and 0.96 and 0.87 | z-score [12, 17] -0.247
1.69 and 0.719 and 5.48: fold change [11, 14]
8130 and 7320 and 11700: cell count [11, 15]
-0.0904: z-score [12, 18]
8600 and 7630 and 13400: cell count [11, 16]

CN1c2cc(O)c(N=NC(N)=O)cc2CC1S(=O)(=O)O (stereo unspecified)
inactive: outcome [1] | outcome [2] | outcome [3] | outcome [4] | outcome [5] | outcome [6] | outcome [7] | outcome [8] | outcome [9] | fold change [11, 13] 0.929 | z-score [12, 17] -0.39
0.61: fold change [11, 14]
9600: cell count [11, 15]
0.79: z-score [12, 18]
10300: cell count [11, 16]
